In article PMC9911399, “Two distinct binding modes provide the RNA-binding protein RbFox with extraordinary sequence specificity”:
Changes are numbered by the printed parent chain; changes in the protein carry UniProt numbers. Whole data set: some 16,000 sequences, median “ka relative to ugcaugu” near 0.0091, cut for the highest 2% near 0.032. This is one part of a sample in which the highest values are shown more often than they occur.

T1: RBFOX1 RRM (Homo sapiens, UniProt Q9NWB1 109-208)
T1 sequence: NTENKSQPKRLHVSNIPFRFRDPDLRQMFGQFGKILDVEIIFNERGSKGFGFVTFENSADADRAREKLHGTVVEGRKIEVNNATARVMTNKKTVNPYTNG

B1: CAUAACG (DNA:RNA)
RNA: GGGAGACCGGAAUUCAGAUUGUCCCAUAACGUUAAAUCCCGUCGUAGCCACCA
DNA 1: CAATCTGAATTCCGGTCTCCC
DNA 2: TGGTGGCTACGACGGGATT
B2: UGGGGGC (DNA:RNA)
RNA: GGGAGACCGGAAUUCAGAUUGUCCUGGGGGCUUAAAUCCCGUCGUAGCCACCA
DNA 1: CAATCTGAATTCCGGTCTCCC
DNA 2: TGGTGGCTACGACGGGATT
B3: UGUGGGC (DNA:RNA)
RNA: B2 RNA with G27U
DNA 1: CAATCTGAATTCCGGTCTCCC
DNA 2: TGGTGGCTACGACGGGATT
B4: UGGGCUG (DNA:RNA)
RNA: B2 RNA with G29C, G30U, C31G
DNA 1: CAATCTGAATTCCGGTCTCCC
DNA 2: TGGTGGCTACGACGGGATT
B5: CACUUGC (DNA:RNA)
RNA: B1 RNA with U27C, A28U, A29U, C30G, G31C
DNA 1: CAATCTGAATTCCGGTCTCCC
DNA 2: TGGTGGCTACGACGGGATT
B6: GCAUGCC (DNA:RNA)
RNA: B2 RNA with U25G, G26C, G27A, G28U, G30C
DNA 1: CAATCTGAATTCCGGTCTCCC
DNA 2: TGGTGGCTACGACGGGATT
B7: GCAUCCC (DNA:RNA)
RNA: B1 RNA with C25G, A26C, U27A, A28U, A29C, G31C
DNA 1: CAATCTGAATTCCGGTCTCCC
DNA 2: TGGTGGCTACGACGGGATT
B8: GUAUGCA (DNA:RNA)
RNA: B1 RNA with C25G, A26U, U27A, A28U, A29G, G31A
DNA 1: CAATCTGAATTCCGGTCTCCC
DNA 2: TGGTGGCTACGACGGGATT
B9: GGAUGCA (DNA:RNA)
RNA: B2 RNA with U25G, G27A, G28U, G30C, C31A
DNA 1: CAATCTGAATTCCGGTCTCCC
DNA 2: TGGTGGCTACGACGGGATT
B10: AUAUGCA (DNA:RNA)
RNA: B1 RNA with C25A, A26U, U27A, A28U, A29G, G31A
DNA 1: CAATCTGAATTCCGGTCTCCC
DNA 2: TGGTGGCTACGACGGGATT
B11: GGAUGCG (DNA:RNA)
RNA: B1 RNA with C25G, A26G, U27A, A28U, A29G
DNA 1: CAATCTGAATTCCGGTCTCCC
DNA 2: TGGTGGCTACGACGGGATT
B12: GCAUGCG (DNA:RNA)
RNA: B1 RNA with C25G, A26C, U27A, A28U, A29G
DNA 1: CAATCTGAATTCCGGTCTCCC
DNA 2: TGGTGGCTACGACGGGATT
B13: ACAUGCG (DNA:RNA)
RNA: B1 RNA with C25A, A26C, U27A, A28U, A29G
DNA 1: CAATCTGAATTCCGGTCTCCC
DNA 2: TGGTGGCTACGACGGGATT
B14: CGAUGCC (DNA:RNA)
RNA: B2 RNA with U25C, G27A, G28U, G30C
DNA 1: CAATCTGAATTCCGGTCTCCC
DNA 2: TGGTGGCTACGACGGGATT
B15: GGAUGCC (DNA:RNA)
RNA: B2 RNA with U25G, G27A, G28U, G30C
DNA 1: CAATCTGAATTCCGGTCTCCC
DNA 2: TGGTGGCTACGACGGGATT
B16: GUAUGCC (DNA:RNA)
RNA: B2 RNA with U25G, G26U, G27A, G28U, G30C
DNA 1: CAATCTGAATTCCGGTCTCCC
DNA 2: TGGTGGCTACGACGGGATT
B17: CCAUGCC (DNA:RNA)
RNA: B1 RNA with A26C, U27A, A28U, A29G, G31C
DNA 1: CAATCTGAATTCCGGTCTCCC
DNA 2: TGGTGGCTACGACGGGATT
B18: AGGAUUU (DNA:RNA)
RNA: B2 RNA with U25A, G28A, G29U, G30U, C31U
DNA 1: CAATCTGAATTCCGGTCTCCC
DNA 2: TGGTGGCTACGACGGGATT
B19: CUUUGGG (DNA:RNA)
RNA: B1 RNA with A26U, A28U, A29G, C30G
DNA 1: CAATCTGAATTCCGGTCTCCC
DNA 2: TGGTGGCTACGACGGGATT
B20: GAACCCA (DNA:RNA)
RNA: B1 RNA with C25G, U27A, A28C, A29C, G31A
DNA 1: CAATCTGAATTCCGGTCTCCC
DNA 2: TGGTGGCTACGACGGGATT
B21: UUAGAUC (DNA:RNA)
RNA: B2 RNA with G26U, G27A, G29A, G30U
DNA 1: CAATCTGAATTCCGGTCTCCC
DNA 2: TGGTGGCTACGACGGGATT
B22: GGCGUGC (DNA:RNA)
RNA: B2 RNA with U25G, G27C, G29U
DNA 1: CAATCTGAATTCCGGTCTCCC
DNA 2: TGGTGGCTACGACGGGATT
B23: CUCGUCC (DNA:RNA)
RNA: B1 RNA with A26U, U27C, A28G, A29U, G31C
DNA 1: CAATCTGAATTCCGGTCTCCC
DNA 2: TGGTGGCTACGACGGGATT
B24: CCAUCUC (DNA:RNA)
RNA: B1 RNA with A26C, U27A, A28U, A29C, C30U, G31C
DNA 1: CAATCTGAATTCCGGTCTCCC
DNA 2: TGGTGGCTACGACGGGATT
B25: GCAUCAG (DNA:RNA)
RNA: B1 RNA with C25G, A26C, U27A, A28U, A29C, C30A
DNA 1: CAATCTGAATTCCGGTCTCCC
DNA 2: TGGTGGCTACGACGGGATT
B26: GCAUUAA (DNA:RNA)
RNA: GGGAGACCGGAAUUCAGAUUGUCCGCAUUAAUUAAAUCCCGUCGUAGCCACCA
DNA 1: CAATCTGAATTCCGGTCTCCC
DNA 2: TGGTGGCTACGACGGGATT
B27: GCAUCCG (DNA:RNA)
RNA: B26 RNA with U29C, A30C, A31G
DNA 1: CAATCTGAATTCCGGTCTCCC
DNA 2: TGGTGGCTACGACGGGATT
B28: CGCAUCG (DNA:RNA)
RNA: B1 RNA with A26G, U27C, A29U
DNA 1: CAATCTGAATTCCGGTCTCCC
DNA 2: TGGTGGCTACGACGGGATT
B29: GUCCGCA (DNA:RNA)
RNA: B26 RNA with C26U, A27C, U28C, U29G, A30C
DNA 1: CAATCTGAATTCCGGTCTCCC
DNA 2: TGGTGGCTACGACGGGATT
B30: GCAUGCA (DNA:RNA)
RNA: B26 RNA with U29G, A30C
DNA 1: CAATCTGAATTCCGGTCTCCC
DNA 2: TGGTGGCTACGACGGGATT
B31: UCCGAUU (DNA:RNA)
RNA: B2 RNA with G26C, G27C, G29A, G30U, C31U
DNA 1: CAATCTGAATTCCGGTCTCCC
DNA 2: TGGTGGCTACGACGGGATT

target: T1, RBFOX1 RRM; assay: EMSA; HiTS-Eq, 1 nM pool, 10 min; buffer printed only for the single-RNA assays: 10 mM Tris pH 7.5, 150 mM NaCl, 3.4 mM EDTA, 0.001% NP-40, 30 C; settings: tags: His6 N-terminal (pET28a); label: 5' 32P
Method in brief: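 Purified RbFox RRM, wild type or mutant, was incubated for 10 min in 50 µL with 1 nM of a 5′-radiolabelled RNA pool carrying 7 randomized nucleotides, whose flanks were annealed to DNA oligonucleotides, over a series of increasing protein concentrations. Unbound RNA was resolved on 8% native PAGE, cut out, reverse-transcribed, barcoded by PCR and sequenced on an Illumina HiSeq 2500. Relative association constants were derived from changes in read counts for each RNA species versus the control reaction and normalised to the cognate motif.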

Binder | binding signal
B1 | 0.00316 KA relative to UGCAUGU
B2 | 0.014 KA relative to UGCAUGU
B3 | 0.0102 KA relative to UGCAUGU
B4 | 0.039 KA relative to UGCAUGU
B5 | 0.00965 KA relative to UGCAUGU
B6 | 0.829 KA relative to UGCAUGU
B7 | 0.0182 KA relative to UGCAUGU
B8 | 0.0319 KA relative to UGCAUGU
B9 | 0.0274 KA relative to UGCAUGU
B10 | 0.0145 KA relative to UGCAUGU
B11 | 0.0222 KA relative to UGCAUGU
B12 | 0.916 KA relative to UGCAUGU
B13 | 0.00768 KA relative to UGCAUGU
B14 | 0.012 KA relative to UGCAUGU
B15 | 0.0339 KA relative to UGCAUGU
B16 | 0.0139 KA relative to UGCAUGU

Binder | binding signal
B17 | 0.00772 KA relative to UGCAUGU
B18 | 0.0177 KA relative to UGCAUGU
B19 | 0.00295 KA relative to UGCAUGU
B20 | 0.00229 KA relative to UGCAUGU
B21 | 0.0111 KA relative to UGCAUGU
B22 | 0.0292 KA relative to UGCAUGU
B23 | 0.00629 KA relative to UGCAUGU
B24 | 0.00486 KA relative to UGCAUGU
B25 | 0.0121 KA relative to UGCAUGU
B26 | 0.00489 KA relative to UGCAUGU
B27 | 0.0325 KA relative to UGCAUGU
B28 | 0.017 KA relative to UGCAUGU
B29 | 0.0155 KA relative to UGCAUGU
B30 | 0.751 KA relative to UGCAUGU
B31 | 0.00941 KA relative to UGCAUGU
